# Laboratory results reported in PubChem BioAssay (Tox21).
# Inconclusive results are not listed. Calls of active or inactive are those of the source. The call rests on the fitted dose curve; in most records, active means well fitted activation curve with a large enough effect in the repeat runs; inconclusive means weak or mixed curves; inactive means flat fitted curve, though single readings scatter.
# Experiment: Caspase-3/7 induction in HepG2 cells by small molecules, qHTS assay (AID 1346978); further: nearly all actives have a fitted effect of over 15% in size
# Conditions: HepG2 caspase-3/7 activation, Caspase-Glo luminescence, 17 h; series mostly up to 92.4 µM; caspase activation: at the top concentration
# Source text: National Center for Advancing Translational Sciences [NCATS] NIH Chemical Genomics Center [NCGC] U.S. Environmental Protection Agency [EPA] National Institutes of Environmental Health Sciences [NIEHS] National Toxicology Program [NTP] Assay overview: Apoptosis is a process of programmed cell death and plays a central role in the development of multicellular organisms. It is a highly regulated process and induces cell death by activating caspases, which are the members of cysteine aspartic acid-specific protease (caspase) family. Caspases involved in apoptosis are classified by their mechanism of action as initiator caspases (caspase-2, -8, -9 and -10) and executioner caspases (caspase-3, -6, and -7). Inhibition of apoptosis results in number of cancers, autoimmune diseases, inflammatory diseases and viral infection. To identify small molecule compounds that induce apoptosis, a homogeneous, luminescent Caspase-Glo 3/7 assay was used. Wild type HepG2 cells were used to screen Tox21 libraries for identifying caspase-3/7 activity inducers.
# Assay Protocol Summary: HepG2 cells were dispensed at 2,000 per well in 5uL of culture medium into white solid bottom 1536-well plates (Corning Life Sciences, Corning, NY) using a Multidrop Combi (Thermo Scientific, Waltham, MA) dispenser. The assay plates were incubated at 37 C and 5% CO2 for 5hr, and then 23nL of compounds dissolved in DMSO and positive control were transferred using a Pintool station (Wako, San Diego, CA). The assay plates were incubated at 37C and 5% CO2 for 17hr. For caspase-3/7 activity read, 4uL of Caspase-Glo 3/7 reagent (Promega Corporation, Madison, WI) was added to each well of the assay plates using Flying Reagent Dispenser (FRD, Aurora Discovery, San Diego, CA) and incubated the assay plates at room temperature for 30min. The luminescence signal was quantified using a ViewLux plate reader (Perkin Elmer, Shelton, CT).
# On the % scale 0 is the no-effect control and ±100 the full control effect.
row,SMILES,caspase activation
1,CCN1CCC[C@H]1CNC(=O)c1c(OC)ccc(Br)c1OC,0.2% [at 42.5 µM] (inactive)
2,CC(C)(C)c1ccc(OCC2CO2)cc1 (stereo not given),-3.83% (inactive)
3,Nc1nc(N)c(-c2ccccc2)s1,0.912% [at 42.5 µM] (inactive)
4,CCOC(=S)SSC(=S)OCC,0.137% (inactive)
5,CCN(CC)C(C)CN1c2ccccc2Sc2ccccc21 (stereo not given),0.654% [at 42.5 µM] (inactive)
6,CCCCCCOC(=O)CCC,-1.47% (inactive)
7,Cc1ccccn1,-0.669% (inactive)
8,O=C(O)Cc1cc(I)c(Oc2ccc(O)c(I)c2)c(I)c1,-0.369% (inactive)
9,FC(F)(F)C(F)(F)C(F)(F)C(F)(F)C(F)(F)C(F)(F)CCI,0.194% [at 42.5 µM] (inactive)
10,CC(C)(C)C(=O)OCOP(=O)(COCCn1cnc2c(N)ncnc21)OCOC(=O)C(C)(C)C,1.16% [at 42.5 µM] (inactive)
11,CN(C(=O)CCCOc1ccc2[nH]c(=O)ccc2c1)C1CCCCC1,-0.191% [at 42.5 µM] (inactive)
12,CC(C)CCCC(C)CCO (stereo not given),0.159% (inactive)
13,Cc1cccc(OCCOc2cccc(C)c2)c1,0.357% (inactive)
14,C#CCOC(=O)[C@@H](C)Oc1ccc(Oc2ncc(Cl)cc2F)cc1,-2.39% (inactive)
15,Nc1ccc(C(=O)N2CC3CC(CN(Cc4ccccc4)C3)C2)cc1,0.0964% [at 42.5 µM] (inactive)
16,CC1(C)[C@H]2CC[C@]1(C)[C@H](O)C2,-0.137% (inactive)
17,CC(C)(C)c1cc(CO)cc(C(C)(C)C)c1O,4.84% (inactive)
18,CC/C(=C\C(=N/O)C(N)=O)C(C)[N+](=O)[O-] (stereo not given),-0.512% (inactive)
19,O=C(O)COC(=O)Cc1ccccc1Nc1c(Cl)cccc1Cl,-0.0412% [at 42.5 µM] (inactive)
20,C=CC(C)(CCC=C(C)C)OC(=O)c1ccccc1 (stereo not given),-0.988% (inactive)

row,SMILES,caspase activation
1,N=C(N=C(N)N)N1CCOCC1,-1.75% [at 42.5 µM] (inactive)
2,Cc1nc2ccccc2n1Cc1ccc(Cl)cc1,-8.21% [at 42.5 µM] (inactive)
3,Cn1c(=O)c2c(ncn2CC(O)CO)n(C)c1=O (stereo not given),-2.43% [at 42.5 µM] (inactive)
4,O=C1Nc2cc(Cl)ccc2Oc2ccccc21,2.03% [at 42.5 µM] (inactive)
5,CC(C)c1ccccc1C(C)C,-0.237% (inactive)
6,CC(C)CC=O,0.675% (inactive)
7,CC1=CCC(C(C)C)C=C1 (stereo not given),1.34% (inactive)
8,C=C(C)C(=O)OCCN(C)C,0.118% (inactive)
9,Cc1cc(O)ccc1N,1.81% (inactive)
10,CCOC(=O)CC(=O)c1cc(F)c(Cl)nc1Cl,0.311% (inactive)
11,CN1CCC(OC(c2ccccc2)c2ccccc2)CC1,0.307% [at 42.5 µM] (inactive)
12,O=C(O)c1cn(C2CC2)c2cc(Cl)c(F)cc2c1=O,-0.349% [at 42.5 µM] (inactive)
13,NC(N)=NN=C(/C=C/c1ccc([N+](=O)[O-])o1)/C=C/c1ccc([N+](=O)[O-])o1,-12.4% [at 42.5 µM] (inactive)
14,CNS(=O)(=O)Cc1ccc2[nH]cc(CCN(C)C)c2c1,0.115% [at 42.5 µM] (inactive)
15,CN(C)CC[C@@H](c1ccc(Br)cc1)c1ccccn1,1.34% [at 42.5 µM] (inactive)
16,CCCCCCCCN(C)C,1.94% (inactive)
17,CCOC(=O)CC(C)C,0.213% (inactive)
18,COc1ccc2[nH]c(S(=O)Cc3ncc(C)c(OC)c3C)nc2n1 (stereo not given),0.0467% [at 42.5 µM] (inactive)
19,CCCCCCCC/C=C\CCCCCCCC(N)=O,-0.206% (inactive)
20,CCN(CC)C(C)=O,0.0616% (inactive)
